Assay results reported in the supplement of paper PMC6607015.
Structures can show the parent of a compound that is named as a salt.

Legend:
Conditions in all cases: compound concentration in added solution (µM; 5 µl added to 20 µl cells): 10; 18 h
[1] = test system: A431; assay: LBPA endosome anti-LBPA integrated intensity (sum per cell), Z-score; higher = more LBPA staining
Procedure, shortened: (§1)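 After 18 h on 5 µl of 10 µM compound solution in duplicate 384-well imaging plates, HeLa MZ or A431 cells, seeded at 3,500 per well in 20 µl, were fixed with 4% PFA. They were then labelled with 6C4 anti-LBPA antibody, filipin, propidium iodide and CellTracker green, and four 20× fields were recorded per well. Integrated LBPA or filipin intensity per cell, whole-cell or within LBPA endosomes, came from MetaXpress segmentation and was normalised to Z-scores in AcuityXpress.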

[2] = test system: HeLa MZ; assay: as above
Procedure, shortened: as §1

[3] = test system: A431; assay: whole-cell filipin (free cholesterol) integrated intensity, Z-score; higher = more cholesterol staining
Procedure, shortened: as §1

[4] = test system: HeLa MZ; assay: as above
Procedure, shortened: as §1

[5] = test system: A431; assay: filipin (cholesterol) integrated intensity within LBPA endosomes, Z-score; higher = more cholesterol in LBPA endosomes
Procedure, shortened: as §1

[6] = test system: HeLa MZ; assay: as above
Procedure, shortened: as §1

SMILES | LBPA endosome anti-LBPA integrated intensity (z-score) [1] | LBPA endosome anti-LBPA integrated intensity (z-score) [2] | whole-cell filipin (z-score) [3] | whole-cell filipin (z-score) [4] | filipin (z-score) [5] | filipin (z-score) [6]
C=CCOc1ccccc1OCC(O)CNC(C)C (stereo not drawn) [Oxprenolol hydrochloride] | -0.0805 | 0.635 | 0.289 | 0.262 | -0.232 | -0.267
CC(C)(O)c1ccccc1CC[C@@H](SCC1(CC(=O)O)CC1)c1cccc(/C=C/c2ccc3ccc(Cl)cc3n2)c1 [Montelukast] | -0.42 | 0.903 | -0.0363 | 0.0687 | -0.415 | -0.392
CC[C@H]1OC(=O)[C@H](C)[C@@H](O[C@H]2C[C@@](C)(OC)[C@@H](O)[C@H](C)O2)[C@H](C)[C@@H](O[C@@H]2O[C@H](C)C[C@H](N(C)C)[C@H]2O)[C@](C)(O)C[C@@H](C)CN(C)[C@H](C)[C@@H](O)[C@]1(C)O [Azithromycin] | 4.39 | 1.79 | 0.331 | 0.115 | 1.25 | 1.45
C[C@H](CCC(=O)O)[C@H]1CC[C@H]2[C@@H]3C(=O)C[C@@H]4CC(=O)CC[C@]4(C)[C@H]3CC(=O)[C@]12C [Dehydrocholic acid] | -0.567 | -0.186 | -0.785 | -0.553 | -0.549 | -0.532
CC1=C(CC(=O)O)c2cc(F)ccc2/C1=C\c1ccc([S+](C)[O-])cc1 (stereo not drawn) [Sulindac] | -0.696 | -1.83 | -0.98 | -1 | -0.655 | -0.701
Cc1cc2c(cc1S(N)(=O)=O)S(=O)(=O)CCC2 [Meticrane] | -0.412 | -0.455 | -0.803 | -0.699 | -0.464 | -0.558
CC(=O)Nc1ccc(OCC(O)CNC(C)C)cc1 (stereo not drawn) [Practolol] | -0.578 | -0.861 | -0.908 | -0.531 | -0.573 | -0.506
CC(C(=O)O)c1cccc(C(=O)c2ccccc2)c1 (stereo not drawn) [Ketoprofen] | -0.482 | -0.219 | -0.803 | -0.835 | -0.552 | -0.545
CN(C)CCn1nnnc1SCC1=C(C(=O)O)N2C(=O)[C@@H](NC(=O)Cc3csc(N)n3)[C@H]2SC1 [Cefotiam hydrochloride] | -0.662 | -1.47 | -0.797 | -1.09 | -0.548 | -0.711
Cn1c(=O)c2c(ncn2CCO)n(C)c1=O [Etofylline] | -0.487 | -1.05 | -0.938 | -1.17 | -0.451 | -0.58
O=C(O)c1cn(-c2ccc(F)cc2)c2cc(N3CCNCC3)c(F)cc2c1=O [Sarafloxacin] | -0.35 | -0.0848 | 0.000583 | -0.426 | -0.428 | -0.434
CCCCCN(C)CCC(O)(P(=O)(O)O)P(=O)(O)O [Ibandronate sodium] | -0.326 | 0.467 | -0.0185 | 0.267 | -0.423 | -0.352
CCOC(=O)OC(C)OC(=O)[C@@H]1N2C(=O)[C@@H](NC(=O)[C@H](N)c3ccccc3)[C@H]2SC1(C)C (stereo partly drawn) [Bacampicillin hydrochloride] | -0.503 | -1.29 | -0.749 | -0.787 | -0.467 | -0.528
CC(=O)/N=c1/sc(S(N)(=O)=O)nn1C [Methazolamide] | -0.623 | -1.23 | -0.758 | -0.523 | -0.506 | -0.535
Nc1cc(N2CCCCC2)nc(N)[n+]1[O-] [Minoxidil] | -0.316 | -0.257 | -0.274 | 0.345 | -0.426 | -0.263
OCCN1C[C@H](O)[C@@H](O)[C@H](O)[C@H]1CO [Miglitol] | -0.534 | -0.285 | -0.628 | -0.643 | -0.487 | -0.578
NS(=O)(=O)c1cc2c(cc1Cl)NCNS2(=O)=O [Hydrochlorothiazide] | -0.538 | -1.08 | -0.757 | -0.0813 | -0.476 | -0.419
O=C(CCCN1CC=C(n2c(=O)[nH]c3ccccc32)CC1)c1ccc(F)cc1 [Droperidol] | 0.278 | 1.75 | 0.378 | 0.978 | 0.193 | 0.762
CCCNCC(O)COc1ccccc1C(=O)CCc1ccccc1 (stereo not drawn) [Propafenone hydrochloride] | 3.53 | 1.93 | 2.04 | 1.83 | 2.65 | 2.28
CCCC(C(=O)OCCN(CC)CC)(c1ccccc1)c1ccccc1 [Proadifen hydrochloride] | 2.78 | 2.82 | 2.1 | -0.192 | 2.21 | 1.12
O=C(NCCN1CCOCC1)c1ccc(Cl)cc1 [Moclobemide] | -0.577 | -0.12 | -0.751 | -0.413 | -0.499 | -0.447
Cc1cccc(C)c1NC(=O)C(C)N (stereo not drawn) [Tocainide hydrochloride] | -0.343 | -0.526 | 0.139 | -0.393 | -0.431 | -0.603
C[C@H](CCC(=O)O)[C@H]1CC[C@H]2[C@@H]3CC[C@@H]4C[C@H](O)CC[C@]4(C)[C@H]3CC[C@]12C [Lithocholic acid] | -0.507 | -0.5 | -0.232 | 0.929 | -0.446 | -0.289
c1ccc(-c2ccc(C(c3ccccc3)n3ccnc3)cc2)cc1 (stereo not drawn) [Bifonazole] | -0.285 | 0.816 | 0.345 | 0.00932 | -0.374 | -0.192

SMILES | LBPA endosome anti-LBPA integrated intensity (z-score) [1] | LBPA endosome anti-LBPA integrated intensity (z-score) [2] | whole-cell filipin (z-score) [3] | whole-cell filipin (z-score) [4] | filipin (z-score) [5] | filipin (z-score) [6]
CCn1cc(C(=O)O)c(=O)c2cc(F)c(N3CCNCC3)cc21 [Norfloxacin] | -0.548 | -0.705 | -0.938 | -1.18 | -0.584 | -0.612
C[C@@H](O)[C@H]1C(=O)N2C(C(=O)O)=C(SCCNC=N)C[C@H]12 [Imipenem] | -0.41 | 0.231 | -0.414 | 0.00347 | -0.461 | -0.385
NS(=O)(=O)c1cc(C(=O)O)c(NCc2ccco2)cc1Cl [Furosemide] | -0.539 | -0.705 | -0.993 | -0.823 | -0.572 | -0.492
CC(=O)OCC(=O)[C@@]1(O)CC[C@H]2[C@@H]3CCC4=CC(=O)CC[C@]4(C)[C@@]3(F)[C@@H](O)C[C@@]21C [Fludrocortisone acetate] | -0.127 | -0.216 | -0.382 | -0.957 | -0.321 | -0.564
CCOC(=O)C1=C[C@]2(CC)CCCN3CCc4c(n1c1ccccc41)[C@@H]32 [Vinpocetine] | -0.0891 | 0.52 | -0.413 | -0.464 | -0.326 | -0.0256
COc1cc2ncnc(Nc3ccc(F)c(Cl)c3)c2cc1OCCCN1CCOCC1 [Gefitinib] | 3.94 | 2.43 | 0.816 | 0.788 | 2.49 | 2.83
CCCOc1cc(N)ccc1C(=O)OCCN(CC)CC [Propoxycaine hydrochloride] | 0.303 | 1.24 | 0.398 | 0.62 | -0.0905 | 0.287
CN(C)CCOC(c1ccc(Cl)cc1)c1ccccn1 (stereo not drawn) [Carbinoxamine maleate salt] | -0.697 | -0.856 | -0.5 | -0.502 | -0.442 | -0.169
CCC(C)(C)C(=O)O[C@H]1C[C@@H](C)C=C2C=C[C@H](C)[C@H](CC[C@@H]3C[C@@H](O)CC(=O)O3)[C@H]21 [Simvastatin] | -0.965 | -1.54 | -0.982 | -0.319 | -0.637 | 0.381
CCC(=O)[C@@]1(C)[C@H](C)C[C@H]2[C@@H]3CCC4=CC(=O)C=C[C@]4(C)[C@H]3[C@@H](O)C[C@@]21C [Rimexolone] | -0.0932 | 0.328 | 0.343 | -0.0902 | -0.235 | -0.418
Cn1c(=O)c2c(ncn2CC(O)CO)n(C)c1=O (stereo not drawn) [Diprophylline] | -0.55 | -0.754 | -0.617 | -0.852 | -0.554 | -0.628
CCCCN1CCCCC1C(=O)Nc1c(C)cccc1C (stereo not drawn) [Bupivacaine hydrochloride] | -0.317 | -0.117 | -0.729 | -0.969 | -0.543 | -0.511
N=C(NCCCCCCNC(=N)NC(=N)Nc1ccc(Cl)cc1)NC(=N)Nc1ccc(Cl)cc1 [Chlorhexidine] | -0.526 | -0.794 | -1.08 | -1.91 | -0.271 | -0.107
COc1cccc(N(C)C(=S)Oc2ccc3c(c2)CCCC3)n1 [Liranaftate] | 0.29 | -0.439 | -0.212 | 0.593 | -0.0958 | -0.421
CCSc1ccc2c(c1)N(CCCN1CCN(C)CC1)c1ccccc1S2 [Thiethylperazine dimalate] | 3.37 | 1.8 | -0.311 | -0.392 | 1.25 | 1.79
c1ccc(CNc2ncnc3nc[nH]c23)cc1 [Aminopurine, 6-benzyl] | -0.375 | -0.475 | -0.69 | -0.144 | -0.46 | -0.279
COc1ccc2c(c1)c(CC(=O)OCC(=O)O)c(C)n2C(=O)c1ccc(Cl)cc1 [Acemetacin] | -0.545 | -0.702 | -1.02 | -0.542 | -0.556 | -0.644
O=C(CCNNC(=O)c1ccncc1)NCc1ccccc1 [Nialamide] | -0.371 | 0.29 | -0.078 | -0.132 | -0.403 | -0.566
CC(C)(C)C(=O)OCOC(=O)[C@@H]1N2C(=O)[C@@H](NC(=O)[C@H](N)c3ccccc3)[C@H]2SC1(C)C [Pivampicillin] | -0.161 | 0.0846 | 0.0929 | -0.0816 | -0.266 | -0.41
CC(C)(C(=O)c1cccnc1)c1cccnc1 [Metyrapone] | -0.435 | -0.575 | -0.128 | -0.599 | -0.359 | -0.375
C[C@@H]1CCC[C@H](C)N1NC(=O)c1ccc(Cl)c(S(N)(=O)=O)c1 [Clopamide] | -0.569 | -1.24 | -0.626 | -0.712 | -0.503 | -0.648
NC[C@@H]1O[C@H](O[C@H]2[C@@H](O)[C@H](O[C@@H]3[C@@H](O)[C@H](N)C[C@H](N)[C@H]3O[C@H]3O[C@H](CO)[C@@H](O)[C@H](O)[C@H]3N)O[C@@H]2CO)[C@H](N)[C@@H](O)[C@@H]1O [Paromomycin sulfate] | -0.396 | -0.465 | -0.35 | -0.208 | -0.425 | -0.447
COc1cc(N)c(Cl)cc1C(=O)NC1CCN(CCCOc2ccc(F)cc2)CC1OC (stereo not drawn) [Cisapride] | 0.467 | 0.977 | -0.114 | 0.308 | 0.0889 | 0.672
CN(C)CCN(Cc1cccs1)c1ccccn1 [Methapyrilene hydrochloride] | -0.506 | 0.465 | -0.777 | -0.37 | -0.539 | -0.0761
